# Screens as filed in PubChem BioAssay.
# Compounds with a hit are over-represented: about 3.5% of the library has one in this group of screens.
# mHTT CaM bind – disrupts binding of mutant huntingtin to calmodulin; AlphaScreen His-mHTT/GST-CaM binding, luminescence; inhibition, % at 15 µM; 3.6% of 190,000 active;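 also: 0% = both proteins with DMSO and 100% = one protein alone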
# Pf apPOL inh – Pf-apPOL DNA polymerase inhibition. Recombinant Pf-apPOL, molecular beacon fluorescence, 1.5 h. inhibition, % at 10 µM. 0.25% of 210,000 active. AID 1794808
# Numbers without * were called inactive; i = inactive; . = no result shown. Rule as the data show it: active = inhibition above about 50%; inactive = the rest.
SMILES,mHTT CaM bind,Pf apPOL inh
Cc1ccc(NC(=O)c2ccc(NCCN)c([N+](=O)[O-])c2)cc1Cl,54*,0
O=C(OCc1ccccc1)C1C2C=CC3(CN(c4ccc(Cl)cc4)C(=O)C13)O2 (stereo unspecified),80*,-2
C=CCOc1ccc(/C=C2/C(=O)N(c3ccc(Cl)c(Cl)c3)N=C2C)cc1OC,6,-4
COc1ccc(OC)c(C2C3=C(CC(C)(C)CC3=O)Nc3ccc4ncccc4c32)c1 (stereo unspecified),52*,-5
Cc1ccc(S(=O)(=O)NCC2CCN(Cc3ccccc3)CC2)cc1C,-3,-3
OC(COc1ccc(C23CC4CC(CC(C4)C2)C3)cc1)CN1CCOCC1 (stereo unspecified),6,4
COc1cc([N+](=O)[O-])cc2c1OC1(C=C2)N(C)c2ccc([N+](=O)[O-])cc2C1(C)C (stereo unspecified),13,1
O=C1C(=Cc2ccco2)Oc2c1ccc1c2CN(Cc2ccc3c(c2)OCO3)CO1,48,-7
OC(CN1CCNCC1)Cn1c2ccccc2c2cc(Br)ccc21 (stereo unspecified),51*,-2
N#CSC(C#N)Cc1ccc([N+](=O)[O-])cc1 (stereo unspecified),60*,-1
CCc1ccc(NC(=O)CN2C(=O)NC3(CCC(C)CC3)C2=O)cc1 (stereo unspecified),1,-1
Cc1ccc(CN2CCc3nc(N4CCN(c5ccccc5)CC4)ncc3C2)cc1,28,3
Cc1noc(C)c1S(=O)(=O)N1CCC(C(C)C(=O)NCCC(C)C)CC1 (stereo unspecified),-10,3
COc1ccc(CNC(=O)c2cc3c(n2C)CCN(Cc2ccccc2)C3)cc1,38,-2
Cc1noc(CNC(=O)C2CCN(C(=O)CCn3cnc4ccccc4c3=O)CC2)n1,-15,-4
Cc1ccc(C2=NC(=C(Cl)Cl)C(=O)N2)cc1,100*,-3
COc1ccc(OC)c2sc(N(CCN(C)C)C(=O)c3cccc(SC)c3)nc12,18,2
Cc1cc(=O)[nH]c(-c2cnccn2)n1,94*,-17
Cc1cc(C)cc(N2CCC(NC(=O)c3ccc(Br)o3)C2=O)c1 (stereo unspecified),-6,0
Cc1cc(C)n2nc(SCC(=O)NCCc3ccc(Cl)cc3)nc2n1,42,1
COc1ccc(NC2=CC(=NS(=O)(=O)c3ccc(Cl)cc3)c3ccccc3C2=O)cc1,35,0
CCC(=O)N1CCc2c(C(=O)NC3CC3)cccc21,-4,-4
Cc1ccc(CN2C(=O)C(=O)c3cc(S(=O)(=O)N4CCOCC4)ccc32)cc1,89*,37
Cc1cc(OCC(C)C)ccc1C(O)=C1C(=O)C(=O)N(CCCN(C)C)C1c1ccncc1 (stereo unspecified),6,2
COc1ccc(NC(=O)C2CC(=O)N(c3ccc(C)c(Cl)c3)C2)cc1 (stereo unspecified),1,1
SMILES,mHTT CaM bind,Pf apPOL inh
COc1cc(C=C2Oc3c(ccc4c3CN(c3ccc5c(c3)OCO5)CO4)C2=O)cc(OC)c1OC,59*,-1
Cc1nc(C)c2c(n1)N(CCN(C)C1CCCCC1)C(=O)CC2,-3,2
c1ccc2c(c1)CCC2=NNC1=NCCN1,.,-5
COc1ccc(CC(=O)Nc2ccc(Nc3ccc(-n4nc(C)c(C)c4C)nn3)cc2)cc1,24,1
CCOc1cccc(/C=C/c2ccc3cccc(O)c3n2)c1OC,48,1
Cc1ccc(C2CC(=O)CC(c3ccc(C)cc3)S2)cc1 (stereo unspecified),-18,4
CCOc1ccc(NC(=O)CC2SC(=N)NC2=O)cc1 (stereo unspecified),-3,-2
Cc1ccnc(NC(=O)c2ccc(C(C)C)cc2)c1,-13,-5
Cc1cc(-c2ccccc2)nc2cc(C(=O)N3CCOCC3)nn12,5,-2
Cc1ccc2c(c1)C1C=CCC1C(c1ccccc1Cl)N2 (stereo unspecified),83*,-8
N#CC1=C(N)Oc2n[nH]c(-c3ccccc3)c2C1c1ccccc1Cl (stereo unspecified),9,-5
O=C(NNC(=O)C(F)(F)Sc1ccccc1)c1ccsc1,.,54*
COc1ccc2c(c1)OCC/C2=N\OC(=O)c1ccccc1,i,-6
COc1cccc(C(=O)N2CCC(CCOc3ccc(F)cc3)CC2)c1,32,-2
